# Measurements as given in PubChem BioAssay (NCI).
# About 83,000 compounds went through this panel and 20% of them were active in at least one assay; those are over-represented in the sample as a whole.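 Values shown are percent growth following 48 h exposure of cells in 96-well plates to a single concentration of compound; below 10 was considered active.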 Unmarked numbers belong to inactive results. Active and inactive are the calls of the source.
# Tests used:
# Experiment in all cases: NCI-60 one-dose screen, 48 h (100 = growth as untreated, 0 = no growth, -100 = all killed)
# Settings in all cases: 10 µM unless noted
# SK-MEL-2 melanoma = test system: SK-MEL-2 melanoma
# EKVX NSCLC = test system: EKVX NSCLC
# SN12C renal = test system: SN12C renal
# UO-31 renal = test system: UO-31 renal
# TK-10 renal = test system: TK-10 renal
# ACHN renal = test system: ACHN renal
# CAKI-1 renal = test system: CAKI-1 renal
# A498 renal = test system: A498 renal
# CCRF-CEM leukemia = test system: CCRF-CEM leukemia
# MOLT-4 leukemia = test system: MOLT-4 leukemia
# RPMI-8226 leukemia = test system: RPMI-8226 leukemia
# OVCAR-8 ovarian = test system: OVCAR-8 ovarian
# OVCAR-5 ovarian = test system: OVCAR-5 ovarian
# OVCAR-4 ovarian = test system: OVCAR-4 ovarian
# SK-OV-3 ovarian = test system: SK-OV-3 ovarian
# IGROV1 ovarian = test system: IGROV1 ovarian
# OVCAR-3 ovarian = test system: OVCAR-3 ovarian
# HS 578T breast = test system: HS 578T breast
# NCI/ADR-RES ovarian = test system: NCI/ADR-RES ovarian
Structure (SMILES),growth (SK-MEL-2 melanoma),growth (EKVX NSCLC),growth (SN12C renal),growth (UO-31 renal),growth (TK-10 renal),growth (ACHN renal),growth (CAKI-1 renal),growth (A498 renal),growth (CCRF-CEM leukemia),growth (MOLT-4 leukemia),growth (RPMI-8226 leukemia),growth (OVCAR-8 ovarian),growth (OVCAR-5 ovarian),growth (OVCAR-4 ovarian),growth (SK-OV-3 ovarian),growth (IGROV1 ovarian),growth (OVCAR-3 ovarian),growth (HS 578T breast),growth (NCI/ADR-RES ovarian)
COc1cc(C2NC(=O)c3ccccc3N2)ccc1OCCCCCOc1c(OC)cc(C2=NOC(c3cc(OC)c(OC)c(OC)c3)C2)cc1OC (stereo unspecified),76.9%,50.6%,92.6%,69.2%,100%,41.3%,89.2%,99.3%,44.8%,24.6%,-22.2% (active),88.2%,103%,28.8%,93.8%,15.2%,78.6%,102%,65%
COc1ccc(NC(=O)CSc2nc(C)c(C(C)=O)n2-c2ccc(Cl)cc2)cc1,102%,95.5%,92.5%,102%,125%,99%,97.8%,75.6%,108%,91%,97.3%,88.7%,98.6%,85.3%,,95.1%,100%,90.4%,89.4%
COc1cc(/C=C/C(=O)N2CCN(C(=O)c3cc(OC)c(OC)c(OC)c3)CC2)ccc1OCCCN1C(=O)c2cccc3cccc(c23)C1=O,49.3%,114%,93.7%,42.1%,97.5%,80.7%,72.9%,62.2%,27.1%,49.6%,21.6%,50.6%,107%,77.9%,121%,,73.5%,38.6%,68.9%
Cc1ccc(/C=C/c2c(C(=O)/C=C/c3ccc(C(F)(F)F)cc3)c(C)nc3ccccc23)cc1,-20% (active),-31.6% (active),-61.7% (active),-98% (active),-71.1% (active),-100% (active),-91.1% (active),-80.8% (active),9.01% (active),-4.49% (active),-26.8% (active),4.18% (active),-39.6% (active),-74.1% (active),-47.5% (active),-80.1% (active),-86.3% (active),-13.2% (active),-0.26% (active)
O=C(c1ccccc1)c1c(/C=C/c2ccccc2)nc2ccccc2c1/C=C/c1ccc(Br)cc1,110%,102%,92.7%,68.2%,107%,97%,80.9%,79.9%,97%,94.6%,104%,102%,103%,88%,96.3%,103%,89.4%,91.3%,102%
CCOC(=O)c1csc(NC(=O)COc2cccc(/C=C3\Oc4cc(OC)ccc4C3=O)c2)n1,83.5%,98.6%,109%,-38.8% (active),125%,95.5%,92.3%,108%,62.3%,65.1%,64.4%,74.2%,130%,90%,101%,,78.4%,91.3%,79.4%
CC(C)C(NC(=O)C1(NC(=O)OCc2ccccc2)CCCC1)C(=O)O (stereo unspecified),107%,110%,102%,81%,108%,96.8%,102%,102%,104%,96%,111%,110%,94.8%,124%,96.2%,107%,120%,,104%
c1ccc(-c2nc([P+](c3ccccc3)(c3ccccc3)c3ccccc3)c(N3CCOCC3)o2)cc1,-25.3% (active),14.9%,1.32% (active),74%,29.9%,13.2%,50.9%,11.7%,13.4%,7.65% (active),-28.5% (active),1.55% (active),11.1%,11.4%,,16.7%,11%,24.9%,92.8%
C(=N\Nc1ncc(-c2cc3cc4c(cc3o2)OCO4)s1)/c1ccco1,90.8%,59.3%,38.9%,-43.4% (active),50.7%,11.1%,9.09% (active),71.1%,17.5%,9.91% (active),30.9%,23.7%,58%,32.5%,,30.2%,8.65% (active),70.6%,34.7%
CCCCCCCCCCCC(c1ccccc1)[N+](C)(C)C (stereo unspecified),-19.8% (active),42.7%,9.01% (active),80.8%,1.24% (active),81.9%,102%,55.4%,16.1%,5.29% (active),-16.1% (active),19.3%,17.3%,9.74% (active),10.3%,-60.8% (active),18.6%,,91.7%
COC(=O)c1ccc(CSc2nnc(-c3c(C)nc4ccc(C)cn34)o2)cc1,105%,102%,99.2%,85.9%,113%,98.3%,92.9%,93.5%,106%,94.4%,88.4%,103%,106%,94%,,109%,119%,105%,89.7%
